Screening data (PubChem)
LmPK inhibitor: blocks Leishmania mexicana pyruvate kinase activity; Q27686; purified LmPK, Kinase-Glo ATP luminescence, 1 h; Potency, µM (top dose mostly 57.5 µM), hits mostly inhibitors; 0.37% of 290,000 active
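In 50 mM imidazole pH 7.2 with 7 mM MgCl2, LmPK (0.1 nM) turned over PEP (0.5 mM) and ADP (0.1 mM) for 1 h at room temperature. Luciferase read-out of ATP.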
Shiga inhibitor: inhibitors of Shiga toxin in Vero cells; Vero cells, Shiga toxin protein synthesis inhibition reporter; inhibition, % at 38.7 µM; 9.2% of 290,000 active; AID 2315; in the data active = inhibition mostly above about 28%, no sharp cut-off; inactive = mostly below about 43%
Tb PYK inh: blocks Trypanosoma brucei pyruvate kinase | TbPYK enzyme, Kinase-Glo Plus ATP luminescence, 45 min | Potency, µM (titrated, usually from 76.8 µM), usual class: inhibitors | 0.12% of 410,000 active; also: nearly all actives have a fitted effect of over 50% in size
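Quantitative HTS: titrated library compounds versus trypanosomal pyruvate kinase in TEA buffer (pH 7.2) containing KCl, MgCl2, BSA and Tween-20. Reactions were initiated with ADP, 130 uM final. Kinase-Glo Plus luminescence was read after 45 min at RT.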
RE007 growth inh: less growth of the S. pombe RE007 Vpr strain; S. pombe RE007 Vpr strain, BacTiter-Glo ATP luminescence, 24 h; Potency, µM (doses to about 92.2 µM), hits mostly inhibitors; 0.21% of 360,000 active; active = well fitted falling curve with a large enough effect; inconclusive = small, poorly fitted or top-dose-only effect; inactive = no such curve, though single readings can be large or run the other way; also: nearly all actives have a fitted effect of over 50% in size
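Fission yeast strain RE007, carrying one chromosomally integrated HIV-1 vpr copy, was seeded at OD 0.01 in PMG+AL medium with 23 nL pinned compound. After 24 h at 30 °C and 99% humidity, viability was read by BacTiter-Glo luminescence.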
Giardia FBPA inh: blocks Giardia fructose-bisphosphate aldolase activity; purified Giardia FBPA; Potency, µM (highest dose often 59.6 µM), actives largely listed as inhibitors; 0.71% of 290,000 active; AID 2451; also: nearly all actives have a fitted effect of over 55% in size
Target sequence (A8B2U2 whole entry, looked up): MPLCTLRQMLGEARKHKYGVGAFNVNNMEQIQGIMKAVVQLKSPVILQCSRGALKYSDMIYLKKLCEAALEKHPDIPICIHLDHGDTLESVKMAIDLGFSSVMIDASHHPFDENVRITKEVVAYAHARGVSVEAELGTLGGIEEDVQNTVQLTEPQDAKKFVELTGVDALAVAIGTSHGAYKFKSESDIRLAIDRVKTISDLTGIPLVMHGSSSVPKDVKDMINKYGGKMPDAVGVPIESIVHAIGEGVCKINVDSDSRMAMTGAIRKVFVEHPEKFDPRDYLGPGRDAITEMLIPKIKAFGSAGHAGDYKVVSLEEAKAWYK
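Giardia FBPA (40 nM reagent) was preincubated 10 min at RT with compound (up to 57.5 uM final), then substrate plus GAPDH/TPI/NAD/arsenate coupling system with diaphorase/resazurin was added; resorufin fluorescence (525/598 nm) was read after 20 min.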
Cycloheximide cs: counter-screen for Shiga toxin inhibitors: cycloheximide protein synthesis inhibition; AID 2314; max response, %; 12% of 300,000 active; cell reporter, cycloheximide protein synthesis inhibition counterscreen; in the data active = max response mostly above about 13%, no sharp cut-off; inactive = mostly below about 14%; also: read at 38.3 µM for the half of the compounds with a filed dose
Hits are given with their value. This is one part of a sample in which hits are shown more often than they occur. Unless noted, calls follow the shape of the dose curve; as a rule, active = well fitted curve in the direction sought with a large enough effect; inconclusive = small, poorly fitted or top-dose-only effect, or another doubt; inactive = no such curve, though single readings can be large; an effect the other way counts as inactive or inconclusive.

O=C(c1cnccn1)N1CCC2(CC1)CN(c1ncccn1)C2 was read as Tb PYK inh inactive and Giardia FBPA inh inactive.
`Cc1cc(=O)[nH]c(N/N=C/c2ccc(F)cc2)n1` gave LmPK inhibitor inactive, Shiga inhibitor inactive, Tb PYK inh inactive, RE007 growth inh inactive, Giardia FBPA inh inactive and Cycloheximide cs 13.
`O=C1CCCc2nc(N3CCN(C(=O)c4ccco4)CC3)ncc21` gave LmPK inhibitor inactive, Shiga inhibitor 25, Tb PYK inh inactive, RE007 growth inh inactive and Cycloheximide cs 20.
Screening Cc1ccc(-c2nnc(COC(=O)c3ccco3)o2)cc1 returned LmPK inhibitor inactive, Shiga inhibitor 60, Tb PYK inh inactive, RE007 growth inh inactive and Cycloheximide cs 38.
CC1CC=CC2C1C(=O)N(Cc1ccccc1)C2c1ccc(/C=C/c2ccccc2)cc1F (stereo not given) was read as Shiga inhibitor inactive, Giardia FBPA inh inactive and Cycloheximide cs inactive.
Cc1cc(/C=N\NC(=O)COc2cccc3cccnc23)c(C)n1-c1ccc(Br)cc1 was read as LmPK inhibitor inactive, Shiga inhibitor inactive, Tb PYK inh inactive, RE007 growth inh inactive, Giardia FBPA inh inactive and Cycloheximide cs inactive.
For C/C(=N/NC(=O)Nc1ccccc1)c1ccc(C)cc1 the results were LmPK inhibitor inactive, Shiga inhibitor 28.7, Tb PYK inh inactive, RE007 growth inh inactive, Giardia FBPA inh inactive and Cycloheximide cs inactive.
For O=C1CN(C(=O)COc2ccc(F)cc2Br)c2ccccc2N1 the results were LmPK inhibitor inactive, Shiga inhibitor 36, Tb PYK inh inactive, RE007 growth inh inactive, Giardia FBPA inh inactive and Cycloheximide cs inactive.
`C=CCC(CC)C(=O)NC(=O)N1CCCc2ccccc21` (stereo not given) gave LmPK inhibitor inactive, Shiga inhibitor 30.5, Tb PYK inh inactive, RE007 growth inh inactive, Giardia FBPA inh inactive and Cycloheximide cs inactive.
For C[C@@H]1C(=O)N(S(=O)(=O)c2ccccc2[N+](=O)[O-])[C@H]1c1ccc(-c2ccccc2)cc1 the results were Shiga inhibitor inactive, Giardia FBPA inh inactive and Cycloheximide cs inactive.
`CC(C)(C)NC(=S)Nc1cccc(C(F)(F)F)c1` gave LmPK inhibitor inactive, Shiga inhibitor inactive, Tb PYK inh inactive, RE007 growth inh inactive, Giardia FBPA inh inactive and Cycloheximide cs inactive.
Screening C/C(=N\NC(=O)c1cc(Br)ccc1O)c1cccc(NC(=O)c2ccccc2F)c1 returned LmPK inhibitor inactive, Shiga inhibitor 43, Tb PYK inh inactive, RE007 growth inh inactive and Cycloheximide cs inactive.
CC(C)C(=O)OC1=CN(Cc2ccccc2)S(=O)(=O)c2ccccc21 was read as Tb PYK inh inactive.
Screening COc1ccccc1NC(=S)NNC(=O)c1c(Cl)c(C)nn1C returned LmPK inhibitor inactive, Shiga inhibitor 43, Tb PYK inh inactive, RE007 growth inh inactive and Cycloheximide cs inactive.
For COc1cccc(C(=O)Nc2ccc(-c3nc4ccccc4o3)c(O)c2)c1 the results were LmPK inhibitor inactive, Shiga inhibitor 53.2, Tb PYK inh inactive, RE007 growth inh inactive, Giardia FBPA inh inactive and Cycloheximide cs inactive.
For N#C/C(=C\c1cccnc1)C(=O)Nc1cccc2ccccc12 the results were LmPK inhibitor inactive, Shiga inhibitor inactive, Tb PYK inh inactive, RE007 growth inh 32µM, Giardia FBPA inh inactive and Cycloheximide cs inactive.
CC1CC(C)CN(C(=O)Cn2nnc(-c3ccccc3)n2)C1 (stereo not given) was read as LmPK inhibitor inactive, Shiga inhibitor inactive, Tb PYK inh inactive, RE007 growth inh inactive, Giardia FBPA inh inactive and Cycloheximide cs inactive.
COc1cc(OC)c2c(=O)c(-c3ccccc3)c(C)oc2c1OC was read as Giardia FBPA inh inactive.
For CC(=O)c1ccc(NC(=S)N2CCCCCC2)cc1 the results were LmPK inhibitor inactive, Shiga inhibitor 67, Tb PYK inh inactive, RE007 growth inh inactive, Giardia FBPA inh inactive and Cycloheximide cs 21.
Cc1ccc(C)c(S(=O)(=O)c2cn(Cc3ccccc3)c3cc(F)c(F)cc3c2=O)c1 was read as Tb PYK inh inactive.
`O=C(Nc1nc2c(Br)cc(Br)cc2c(=O)s1)c1ccco1` gave LmPK inhibitor inactive, Shiga inhibitor inactive, Tb PYK inh inactive, RE007 growth inh inactive, Giardia FBPA inh inactive and Cycloheximide cs inactive.
O=C1OC(c2ccccc2)=C/C1=C/N1CCCCC1 was read as LmPK inhibitor inactive, Shiga inhibitor 126, Tb PYK inh inactive, RE007 growth inh inactive, Giardia FBPA inh inactive and Cycloheximide cs 38.
Screening CC(=O)N1N=C(c2ccc(NS(C)(=O)=O)cc2)CC1c1ccc2nccnc2c1 (stereo not given) returned LmPK inhibitor inactive, Shiga inhibitor inactive, Tb PYK inh inactive, RE007 growth inh inactive, Giardia FBPA inh inactive and Cycloheximide cs inactive.
For COC(=O)C1=C(C)NC(C)=C(C(=O)OCCNCc2ccccc2)C1c1cccc([N+](=O)[O-])c1 (stereo not given) the results were Shiga inhibitor inactive, Giardia FBPA inh inactive and Cycloheximide cs inactive.
Screening Nc1c(-c2ccccc2)cnn1-c1cccc(C(F)(F)F)c1 returned LmPK inhibitor inactive, Shiga inhibitor 83, Tb PYK inh inactive, RE007 growth inh inactive, Giardia FBPA inh inactive and Cycloheximide cs 68.
`Cc1nc(-n2nc(C)c(Cc3ccccc3Cl)c2C)sc1C(=O)N1CCC(C)CC1` gave Tb PYK inh inactive.
For COc1ccc(-n2cc(C(=O)OCc3ccc(F)c(F)c3)c3ccccc3c2=O)cc1 the results were Tb PYK inh inactive.
Cc1nc(C)c(-c2csc(Nc3ccc(F)cc3)n2)s1 was read as LmPK inhibitor inactive, Shiga inhibitor 64, Tb PYK inh inactive, RE007 growth inh inactive, Giardia FBPA inh inactive and Cycloheximide cs 33.
For COc1ccccc1CNc1ncnc2c1c(-c1ccccc1)cn2-c1cccc(C)c1 the results were Tb PYK inh inactive.
For COc1ccc(OS(=O)(=O)Cc2ccccc2)cc1 the results were LmPK inhibitor inactive, Shiga inhibitor 41, Tb PYK inh inactive, RE007 growth inh inactive, Giardia FBPA inh inactive and Cycloheximide cs 20.
COc1cccc(Nc2cc(C)c3ccccc3n2)c1 was read as LmPK inhibitor inactive, Shiga inhibitor 66, Tb PYK inh inactive, RE007 growth inh inactive, Giardia FBPA inh inactive and Cycloheximide cs 25.
`COc1ccccc1CNC(=O)Cc1c[nH]c2ccccc12` gave LmPK inhibitor inactive, Shiga inhibitor inactive, Tb PYK inh inactive, RE007 growth inh inactive, Giardia FBPA inh inactive and Cycloheximide cs inactive.
Fc1ccccc1N1CCN(c2nccn3nc(-c4ccc(Br)cc4)cc23)CC1 was read as Tb PYK inh inactive.
Screening CCOC(=O)c1c(C)[nH]c(C)c1S(=O)(=O)N(C)CC(=O)N1CCN(c2ccccc2OC)CC1 returned Tb PYK inh inactive.
Screening COC(=O)c1[nH]c(=O)c2ccccc2c1OCc1ccccc1 returned LmPK inhibitor inactive, Shiga inhibitor inactive, Tb PYK inh inactive, RE007 growth inh inactive, Giardia FBPA inh inactive and Cycloheximide cs inactive.
For CC(=O)OCC(=O)Nc1cc(C#N)cc(NC(=O)COC(C)=O)c1Cl the results were Tb PYK inh inactive.
